# Experimental data taken from paper PMC4336329 (PLoS ONE, 2015).
# The campaign covered roughly 310,000 compounds. About 2,200 (0.71%) showed an effect of 50% or more. The effect is printed as a negative number. Only a selection was taken, and strong results are over-represented in it overall.
# Molecular target: human ether-à-go-go-related gene (hERG) potassium channel (human, UniProt Q12809)
# Assay: primary screen, population patch clamp on CHO cells stably expressing hERG; higher = less effect of the substance
# Chain of human ether-à-go-go-related gene (hERG) potassium channel (Q12809 whole entry, looked up): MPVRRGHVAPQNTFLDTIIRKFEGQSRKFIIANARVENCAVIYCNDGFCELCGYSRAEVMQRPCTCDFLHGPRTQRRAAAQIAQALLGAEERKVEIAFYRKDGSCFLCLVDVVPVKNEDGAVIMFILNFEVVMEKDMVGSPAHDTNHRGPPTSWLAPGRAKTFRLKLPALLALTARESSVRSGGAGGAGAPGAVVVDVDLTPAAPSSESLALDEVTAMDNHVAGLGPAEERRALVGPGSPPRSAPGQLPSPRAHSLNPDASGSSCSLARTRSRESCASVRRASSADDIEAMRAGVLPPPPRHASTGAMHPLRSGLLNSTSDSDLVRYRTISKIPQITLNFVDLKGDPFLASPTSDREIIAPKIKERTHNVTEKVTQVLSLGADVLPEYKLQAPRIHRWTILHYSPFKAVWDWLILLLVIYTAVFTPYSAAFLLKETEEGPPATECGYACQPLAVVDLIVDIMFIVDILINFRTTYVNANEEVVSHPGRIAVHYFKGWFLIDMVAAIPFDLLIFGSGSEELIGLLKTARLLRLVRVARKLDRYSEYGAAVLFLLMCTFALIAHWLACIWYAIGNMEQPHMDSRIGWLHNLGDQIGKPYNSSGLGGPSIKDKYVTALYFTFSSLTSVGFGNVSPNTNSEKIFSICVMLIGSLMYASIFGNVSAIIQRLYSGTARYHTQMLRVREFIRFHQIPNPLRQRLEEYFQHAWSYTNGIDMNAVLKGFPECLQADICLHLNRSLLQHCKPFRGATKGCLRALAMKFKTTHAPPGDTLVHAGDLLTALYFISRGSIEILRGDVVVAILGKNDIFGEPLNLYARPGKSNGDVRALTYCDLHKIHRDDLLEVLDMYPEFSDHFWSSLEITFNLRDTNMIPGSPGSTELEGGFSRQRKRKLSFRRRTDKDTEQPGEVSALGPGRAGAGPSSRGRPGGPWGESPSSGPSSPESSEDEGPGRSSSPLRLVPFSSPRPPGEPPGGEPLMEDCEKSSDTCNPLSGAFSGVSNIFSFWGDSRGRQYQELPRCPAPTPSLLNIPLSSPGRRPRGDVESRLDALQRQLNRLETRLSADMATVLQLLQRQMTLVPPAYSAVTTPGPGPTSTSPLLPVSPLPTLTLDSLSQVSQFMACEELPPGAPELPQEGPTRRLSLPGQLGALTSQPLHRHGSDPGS
row,SMILES,"hERG current change (%, negative = inhibition) at 1uM [%]"
1,Cc1cc(Cl)c2oc(C(=O)N3CCN(c4cccc(C)n4)CC3)c(C)c2c1,14
2,COc1cc(OC)cc(C(=O)NCC(=O)Nc2ccc(C)c(Cl)c2)c1,12.6
3,CN(C)c1ccc(/C=N/NC(=O)C(O)(c2ccccc2)c2ccccc2)o1,-5.86
4,O=c1c2[nH]c3ccc(Cl)cc3c2ncn1CCN1CCCCC1,-43.9
5,Cc1ccc(S(=O)(=O)c2ccc(Cl)cc2)cc1S(=O)(=O)N1CCOCC1,3.5
6,Cc1[nH]c2ccccc2c1/C=C/c1nc2ccccc2c(=O)n1-c1ccc([N+](=O)[O-])cc1,-1.09
7,CCOc1ccc(N=C2Sc3nc4ccc(C)cc4cc3CN2CCOC)cc1,16.5
8,COc1ccccc1C(=O)Nc1nnc(-c2ccco2)s1,13.9
9,Cc1nc2nc(C)c(CCC(=O)NC3CCCCC3)c(C)n2n1,9.07
10,COc1ccccc1CNS(=O)(=O)c1ccc(-n2cccn2)cc1,13.3
11,CS(=O)(=O)O.Oc1ccc(C2CNCCc3c2cc(O)c(O)c3Cl)cc1 (stereo not drawn),-0.982
12,COCCn1c(SCC(=O)N2CCOCC2)nc2ccccc2c1=O,5.32
13,CCN(C(=O)C1CC1)C1CCS(=O)(=O)C1 (stereo not drawn),9.67
14,Cc1ccccc1Nc1nc(-c2sc(NC(=O)c3ccccc3)nc2C)cs1,7.9
15,Cc1ccc(C)c(OCC(O)CN2CCc3ccccc3C2)c1C.Cl (stereo not drawn),-56.1
16,Cc1cccc(-n2c(SCC(=O)Nc3nonc3C)nnc2-c2ccoc2C)c1,-81.9
17,CCC(=O)O[C@]1(C(=O)CCl)[C@@H](C)C[C@H]2[C@@H]3CCC4=CC(=O)C=C[C@]4(C)[C@@]3(F)[C@@H](O)C[C@@]21C,18
18,Cl.O=C(CN1CCCCC1)c1ccc(F)cc1,7.09
19,COCCOc1nc2ccccc2nc1C,6.8
20,Cc1cc(C)nc(SCCC(=O)N(C)C)n1,11
21,CCN(CC(=O)Nc1ccc(NC(C)=O)cc1)C(=O)COc1ccccc1-c1ccccc1,12
22,COCCNC(=S)NNC(=O)c1cc(C2CC2)nc2ccccc12,14.8

row,SMILES,"hERG current change (%, negative = inhibition) at 1uM [%]"
1,O=C(C1CC(=O)N(c2ccc(F)cc2)C1)N1CCN(c2ccc(F)cc2)CC1 (stereo not drawn),-71.1
2,COc1ccc(Nc2nc(N3CCN(C)CC3)nc3ccccc23)c(OC)c1,-76.6
3,Cc1nc(NC(=O)c2ccccc2)sc1C,16.6
4,O=C(c1ccco1)N1CCN(C(=O)C2CC(c3ccccc3F)=NO2)CC1 (stereo not drawn),3.75
5,Cc1cc2cc(C(c3nnnn3Cc3ccco3)N3CCCCC3)c(=O)[nH]c2cc1C (stereo not drawn),6.29
6,COc1cccc(CN2CCN(Cc3[nH]c4ccccc4c3C)CC2CCO)c1 (stereo not drawn),-11.2
7,CCCCN(CC)CCNC(=O)c1cn(-c2ccc(Cl)cc2)c(=O)c2ccccc12,-81.6
8,COC(=O)c1nnn(-c2nonc2N)c1COc1ccc(C=O)cc1OC,-1.8
9,COc1cc(C(CCN2CCOCC2)c2c(OC)cc(OC)c3c(C)cc(=O)oc23)cc(OC)c1OC (stereo not drawn),-70.3
10,COc1ccc(/C=N/NC(=O)c2cccnc2)cc1CN1CCN(c2ccc(F)cc2)CC1,-0.578
11,FC(F)(F)C(Oc1nc(Nc2ccc(Cl)cc2)nc(N2CCOCC2)n1)C(F)(F)F,11.9
12,COc1ccc(-n2c(-c3ccc(Cl)cc3)c[n+]3c2CCCCC3)cc1.[Br-],8.19
13,O=C(CSc1cccc2cccc(Cl)c12)NC1=NCCS1,2.37
14,CCOC(=O)C1(CCCc2ccccc2)CCN(C(=O)C2CCCO2)CC1 (stereo not drawn),5.58
15,CCN1/C(=C/c2cc[n+](C)cc2)C=Cc2cc(C)ccc21.[I-],-55.5
16,Cc1cc(C)nc(N2CCC(CNC(=O)CCc3ccccc3)CC2)n1,20.4
17,O=C(Nc1ncnc2sc3c(c12)CCCCC3)c1ccc(F)cc1,14.2
18,Cl.N=c1ccn(Cc2ccccc2Cl)cc1,16.8
19,Cc1oc(-c2cccc(Cl)c2)nc1CN1CCCC(C(=O)NCc2ccco2)C1 (stereo not drawn),-45
20,O=C(CCCC(=O)NCC1CCCO1)NCC1CCCO1 (stereo not drawn),3.68
21,C/C(=N\NC(=O)c1cccc(F)c1)c1ccc(NC(=O)Cc2ccccc2)cc1,12.8
22,Cn1c(CCN2CCCCC2)nc2cc(NS(=O)(=O)c3ccc(F)cc3)ccc21,-57.5

row,SMILES,"hERG current change (%, negative = inhibition) at 1uM [%]"
1,C=CCSc1nnc(Cn2c(=O)sc3ccccc32)n1C,-6.54
2,O=CNc1ccc(OP(=O)(Oc2ccccc2)Oc2ccccc2)cc1,1.71
3,COc1ccc(CCN2CCCC(CN(C)C(=O)c3ccoc3)C2)cc1 (stereo not drawn),-32.6
4,Cc1cc(N2CCN(S(=O)(=O)c3ccccc3)CC2)c2ccccc2n1,-78.6
5,CCCC(=O)Nc1ccc2c(c1)nc(CCN1CCN(c3ccccn3)CC1)n2C,1.68
6,CCCCN1C(=O)NC(=O)/C(=C/c2cnc(SC)nc2)C1=O,7.6
7,CC(C)[C@@H](C(=O)NC1CCN(Cc2ccccc2)CC1)N1C(=O)N2CCc3c([nH]c4ccccc34)[C@@]2(C)C1=O,-4.75
8,CC(C)Oc1ccc(/C(O)=C2/C(=O)C(=O)N(Cc3cccnc3)C2c2ccco2)cc1 (stereo not drawn),14.2
9,O=C(COc1ccccc1Cl)N1CCCC(N2CCN(c3ccc(F)cc3)CC2)C1 (stereo not drawn),-19.5
10,Cc1ccc(-n2ncc3c2CCCC3NC(=O)c2csnn2)cc1C (stereo not drawn),2.61
11,Cc1c(CC(=O)N2C[C@H]3C[C@@H](C2)c2cccc(=O)n2C3)c(=O)oc2cc3occ(C(C)(C)C)c3cc12,-56.8
12,NC(=O)C1(N2CCCCC2)CCN(CC(=O)Nc2cc(Cl)ccc2Cl)CC1,-55.3
13,CC(C)Cn1c(SCC(=O)N2CCN(C(=O)c3ccco3)CC2)nc2ccccc2c1=O,-42.9
14,Cc1cc(C(=O)N2CCN(c3ccc([N+](=O)[O-])cc3)CC2)no1,-36
15,COC(=O)[C@]1(C)N[C@H](c2ccc(-c3ccccc3)cc2)[C@@H]2C(=O)N(C)C(=O)[C@@H]21.O=C(O)C(F)(F)F,15.8
16,Br.O=C(CN1C2=NCCN2c2ccccc21)c1ccc(Br)s1,-0.685
17,COc1ccc(C)cc1NC(=O)COC(=O)C1CCN(C(=O)c2ccc(Cl)cc2)CC1,-57.7
18,COc1cccc(CNC(=O)CCC2CCCN(Cc3ccc(OC(F)F)cc3)C2)c1 (stereo not drawn),-80.1
19,COc1ccc(CNC(=O)CCCn2nc(C)c3c(C)n(-c4ccc(C)cc4)nc3c2=O)cc1,6.87
20,COc1ccc(-c2[nH]ncc2CN(C)C(C)c2ccncn2)c(F)c1 (stereo not drawn),1.94
21,Cc1cc(OCCN2CCCC2)ccc1[N+](=O)[O-].O=C(O)C(=O)O,7.94
22,CC(=O)n1nc(-c2ccccc2)nc1NCc1cccs1,7.45

row,SMILES,"hERG current change (%, negative = inhibition) at 1uM [%]"
1,COc1ccc(OCC(=O)Nc2ccc(N3CCN(C(=O)c4ccccc4)CC3)c(Cl)c2)cc1,9.86
2,Br.O=C(CN1CCCCC1)c1ccc(OC(F)F)cc1,-63.4
3,CCOC(=O)C1(CCOc2ccccc2)CCN(Cc2ccc3nonc3c2)CC1,0.31
4,Cc1cc(Cl)cc(Cl)c1CNc1c([N+](=O)[O-])c(=O)oc2ccccc12,7.59
5,CN(C)CCOc1ccc2c(c1)Sc1ccccc1CC2=O.Cl,-18.3
6,Cc1ccc(F)cc1NC(=O)CN1CCN(Cc2ccccc2)CC1,-16.8
7,CCOC(=O)C1CCCCN1Cc1cc(Cl)ccc1O (stereo not drawn),4.99
8,O=C(N=C1SCC(=O)N1c1ccccc1)c1ccco1,-1.23
9,O=C(Nc1ccnn1C1CCN(Cc2cccc(O)c2)CC1)C1CCCC1,-14.2
10,CSc1ccc(-c2nc3cnccn3c2Nc2ccc3c(c2)OCO3)cc1,9.9
11,CCC(=O)Nc1ccc(NC(=O)c2cc3ccccc3o2)cc1,-5.21
12,CCCCN1CNC(=S)N(c2cc(C)ccc2C)C1,7.21
13,COc1cc(C(=O)NC2CCCCC2)ccc1OC1CCN(C(C)=O)CC1,11.4
14,O=C(CCCCCn1c(SCC(=O)c2ccccc2)nc2ccccc2c1=O)NCc1ccco1,14.7
15,COc1ccc(CN2CCN(c3ccccc3F)CC2)c(OC)c1,-57.8
16,CC1=C(C(=O)Nc2cccc(C(=O)NCc3ccc(F)cc3)c2)SCCO1,15.3
17,Cc1cccn2c(=O)c3cc(C(=O)NCCN4CCOCC4)n(C)c3nc12,9.82
18,C=C(C)COc1ccc(-c2nc(N)ncc2Oc2ccc(OC)cc2)c(O)c1,-5.45
19,COc1ccccc1OCC(=O)Nc1ccccc1C(=O)N1CCCC1,5.81
20,Cc1ccc2nc3c(cc(C(=O)NCC4CCCO4)c(=N)n3CCCOC(C)C)c(=O)n2c1 (stereo not drawn),-72.5
21,Cc1cc(C)cc(Nc2nc3c(S(=O)(=O)c4ccccc4)nnn3c3ccccc23)c1,11.3
